Results taken from ChEMBL document CHEMBL4513155, “CO-ADD screening of University of Sydney (Australia) compounds” (2021).
Entries with a potency or affinity are not part of this list.

Experiments:
Staphylococcus aureus = details: Concentration 32 ug.mL-1; ASSAY_TEST Inhibition of Bacterial Growth; detection method Absorption (OD600); MEDIA CAMHB; plate type 384well; NBS; CORNING #3640; time 18 hr
Escherichia coli = details: Concentration 32 ug.mL-1; ASSAY_TEST Inhibition of Bacterial Growth; detection method Absorption (OD600); MEDIA CAMHB; plate type 384well; NBS; CORNING #3640; time 18 hr

## CN(C)C(COc1cncc2nnc(-c3ccc(C#N)cc3)n12)c1ccc(F)c(F)c1 (centres undefined)
Staphylococcus aureus
  Inhibition: -0.93%
Escherichia coli
  Inhibition: 3.93%

## Fc1ccc(CCOc2cncc3nnc(-c4ccc(Cl)cc4)n23)cc1F
Staphylococcus aureus
  Inhibition: -7.02%
Escherichia coli
  Inhibition: -0.47%

## O.O=C1c2cccc3c(-n4cc(CN5CCCNCCN(Cc6cn(-c7ccc8c9c(cccc79)C(=O)N(CCCO)C8=O)nn6)CCCNCC5)nn4)ccc(c23)C(=O)N1CCCO.[Cl-].[Cl-].[Zn+2]
Staphylococcus aureus
  Inhibition: 7.81%
Escherichia coli
  Inhibition: 6.15%

## CCN1C(=O)c2cccc3c(-c4cn(CCN5CCCNCCN(CCn6cc([C@]7(O)CC[C@H]8[C@@H]9CCc%10cc(O)ccc%10[C@H]9CC[C@@]87C)nn6)CCCNCC5)nn4)ccc(c23)C1=O.OCCN1CCN(CCCN2c3ccccc3Sc3ccc(Cl)cc32)CC1.[O-][Cl+3]([O-])([O-])[O-].[O-][Cl+3]([O-])([O-])[O-].[Zn+2]
Staphylococcus aureus
  Inhibition: 38.05%
Escherichia coli
  Inhibition: 0.56%

## N#Cc1ccc(-c2nnc3cncc(OCC(O)c4ccc(F)c(F)c4)n23)cc1 (centres undefined)
Staphylococcus aureus
  Inhibition: -3.19%
Escherichia coli
  Inhibition: 2.25%

## Fc1ccc(CCOc2cncc3nnc(-c4ccc(C(F)(F)F)nc4)n23)cc1F
Staphylococcus aureus
  Inhibition: 6.53%
Escherichia coli
  Inhibition: 1.6%

## COC(COc1cncc2nnc(-c3ccc(C#N)cc3)n12)c1ccc(F)c(F)c1 (centres undefined)
Staphylococcus aureus
  Inhibition: -4.85%
Escherichia coli
  Inhibition: 2.52%
